The results in this text go back to article PMC5913336, “True equilibrium measurement of transcription factor-DNA binding affinities using automated polarization microscopy”.

pKd: −log10 of the molar value.

Sequence of D (Q24533 127-229): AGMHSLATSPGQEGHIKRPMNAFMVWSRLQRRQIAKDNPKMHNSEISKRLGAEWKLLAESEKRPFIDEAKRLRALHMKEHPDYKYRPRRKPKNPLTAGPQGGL

The first assay concerns the target D (Drosophila melanogaster, UniProt Q24533 127-229). As to the kind of experiment: FP; 33 mM phosphate pH 7.0, 90 mM NaCl, 0.01% Tween 20, 0.1 mM DTT, 0.5% agarose; room temperature. The following applies: tags: N-GST (pGEX-6P-1, kept); dsDNA, one strand shown.
Turning to GAGCATTGTTCTTG, the binding signal is 2.52 Kd / Kd of best base at the position.

Turning to GACAATTGTTCTTG, the binding signal was 10.4 Kd / Kd of best base at the position.

GACCATTGTTCCTG: the binding signal was 3.75 Kd / Kd of best base at the position.

Regarding GACCTTTGTTCTTG, the binding signal is 2.8 Kd / Kd of best base at the position.

In the case of GACCATTGGTCTTG, the binding signal is 54.3 Kd / Kd of best base at the position.

With GACCATTGTTCATG, the binding signal is 2.96 Kd / Kd of best base at the position.

On to GACCATTGTTCTCG, for which the binding signal was 1.79 Kd / Kd of best base at the position.

With GACCATTGTGCTTG, the binding signal was 11.9 Kd / Kd of best base at the position.

Regarding GACCATTGCTCTTG, the binding signal was 46 Kd / Kd of best base at the position.

For GACCATTGTTCTTA, the binding signal is 1.16 Kd / Kd of best base at the position.

On to GACCATTGTTCTGG, for which the binding signal was 1.95 Kd / Kd of best base at the position.

In the case of GACCATTGTTCTTG, the pKd was around 8.64.

Turning to GACCATGGTTCTTG, the binding signal was 39.1 Kd / Kd of best base at the position.

On to GACCATTATTCTTG, for which the binding signal was 14.1 Kd / Kd of best base at the position.

With GACCAATGTTCTTG, the binding signal was 44.4 Kd / Kd of best base at the position.

For TACCATTGTTCTTG, the binding signal was 1.36 Kd / Kd of best base at the position.

On to GACCATTGTCCTTG, for which the binding signal is 8.08 Kd / Kd of best base at the position.

Regarding CACCATTGTTCTTG, the binding signal is 1.12 Kd / Kd of best base at the position.

Take GACCATTGTTCTTC: the binding signal is 1.12 Kd / Kd of best base at the position.

As to GACCATTTTTCTTG, the binding signal is 40.5 Kd / Kd of best base at the position.

For GCCCATTGTTCTTG, the binding signal is 1.11 Kd / Kd of best base at the position.

Turning to GACCATTGTTCTTT, the binding signal is 1.16 Kd / Kd of best base at the position.

With GACCATCGTTCTTG, the binding signal was 34.5 Kd / Kd of best base at the position.

As for GACCATTGATCTTG, the binding signal was 31.7 Kd / Kd of best base at the position.

GACCATTGTACTTG: the binding signal is 8.66 Kd / Kd of best base at the position.

For the sequence GACCATTGTTTTTG, the binding signal is 2.05 Kd / Kd of best base at the position.

In the case of GTCCATTGTTCTTG, the binding signal is 1.08 Kd / Kd of best base at the position.

As for GACCACTGTTCTTG, the binding signal was 40.3 Kd / Kd of best base at the position.

On to GACCGTTGTTCTTG, for which the binding signal is 26 Kd / Kd of best base at the position.

In the case of GACTATTGTTCTTG, the binding signal is 2.24 Kd / Kd of best base at the position.

Turning to GACCATTGTTCGTG, the binding signal is 3.61 Kd / Kd of best base at the position.

GACCATAGTTCTTG: the binding signal is 40.3 Kd / Kd of best base at the position.

As for GACCATTCTTCTTG, the binding signal is 17.3 Kd / Kd of best base at the position.

Take AACCATTGTTCTTG: the binding signal is 1.37 Kd / Kd of best base at the position.

For the sequence GATCATTGTTCTTG, the binding signal is 2.05 Kd / Kd of best base at the position.

GACCATTGTTGTTG: the binding signal was 3.32 Kd / Kd of best base at the position.

Regarding GACCAGTGTTCTTG, the binding signal is 33 Kd / Kd of best base at the position.

A further assay has as its target T1, Slp1-FL (Drosophila melanogaster, UniProt P32030).
T1 sequence: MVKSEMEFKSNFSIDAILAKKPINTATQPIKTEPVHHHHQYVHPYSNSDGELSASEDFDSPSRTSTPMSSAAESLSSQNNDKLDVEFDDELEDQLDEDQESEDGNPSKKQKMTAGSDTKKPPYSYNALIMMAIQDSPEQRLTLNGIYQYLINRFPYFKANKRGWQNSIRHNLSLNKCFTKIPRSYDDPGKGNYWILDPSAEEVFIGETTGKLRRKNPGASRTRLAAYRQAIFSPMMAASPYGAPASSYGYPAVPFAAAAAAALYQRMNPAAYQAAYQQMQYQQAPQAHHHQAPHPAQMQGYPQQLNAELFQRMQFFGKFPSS
The assay is described as above. The following applies: tags: N-GST (pGEX-6P-1, kept); dsDNA, one strand shown.
TCGTGTTTACACTTA: the binding signal is 1.19 Kd / Kd of best base at the position.

For the sequence ACGTGTTTACACTCA, the binding signal was 3.73 Kd / Kd of best base at the position.

For the sequence ACGTGTTTACACATA, the binding signal was 9.38 Kd / Kd of best base at the position.
